# PubChem BioAssay AID1053125 (Broad Institute, 2014)
# Measured potencies and affinities stand elsewhere. Activity calls are given as the source filed them.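 How the source made its calls: active means viability loss whose fitted half-maximal concentration is at most twice the top valid tested dose; inconclusive means flat curve with 30 to 70% loss, or poor fit; inactive means the rest.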
# Test: HepG2 cell cytotoxicity, dose response, cytotoxicity control, ATP luminescence, cherry-pick, set 6 (AID 1053125);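 further: negative values mean loss of viability signal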
# Details: HepG2 viability, ATP luminescence (CellTiter-Glo), 72 h; series mostly up to 26 µM; activity change, negative = cytotoxicity: at the top concentration
row,Structure (SMILES),"activity change, negative = cytotoxicity"
1,Cc1ccc2[nH]c3ccccc3c(=O)c2c1,-13.1% (inactive)
2,Cn1cccc1/C=N/NC(=O)c1sc2cc(Cl)ccc2c1Cl,-8.71% (inactive)
3,NC(=O)c1c(NC(=O)Cc2ccccc2)sc2c1CCN(Cc1ccccc1)C2,-10.1% (inactive)
4,Cc1noc(C)c1S(=O)(=O)N(CC(=O)N1CCCCCC1)c1ccc(C(C)C)cc1,-21.8% (inactive)
5,COCCCn1c(=N)c(C(=O)NC2CCCCC2)cc2c(=O)n3ccccc3nc21,-7.84% (inactive)
6,CCOc1ccccc1N=c1oc2cc(O)ccc2cc1C(=O)NCC1CCCO1 (stereo not given),-13% (inactive)
7,CCNC(=O)c1cc2c(=O)n3cccc(C)c3nc2n(Cc2ccc(C)cc2)c1=N,-17.9% (inactive)
8,O=C(COC(=O)c1cc(S(=O)(=O)N2CCCCC2)ccc1N1CCOCC1)c1ccccc1Cl,-11.1% (inactive)
9,Cc1cc(=O)oc2cc(OC(=O)c3cncc(Br)c3)ccc12,4.96% (inactive)
10,CCn1c(=N)c(C(=O)NCCCOC)cc2c(=O)n3cccc(C)c3nc21,65.3% (inactive)
11,COc1cc(C(=O)NCCCNc2nc3c(C)cc(C)cc3cc2C#N)cc(OC)c1OC,-12% (inactive)
12,COC(=O)C1=CN(C)C=C(C(=O)OC)C1c1ccccc1Cl,-5.6% (inactive)
13,COc1ccc(C2C3=C(CC(C)(C)CC3=O)N(C)C3=C2C(=O)CC(C)(C)C3)cc1,4.57% (inactive)
14,Cc1ccc2c(c1)N(C(=O)CCC(=O)NCCCN1CCOCC1)CC(C)O2 (stereo not given),-15.4% (inactive)
15,N=c1c(C(=O)NCC2CCCO2)cc2c(=O)n3ccccc3nc2n1Cc1ccc(Cl)cc1 (stereo not given),-14.8% (inactive)
16,COCCCOc1cc(NCc2ccccc2)c2ncn(C(C)C)c2c1,5.95% (inactive)
17,CC(C)CCn1c(CN2CC(C)OC(C)C2)nc2c1c(=O)n(C)c(=O)n2C (stereo not given),-4.86% (inactive)
18,Cc1ccc2c(c1)-c1c(cnn1CC(=O)Nc1ccccc1N1CCN(C)CC1)CO2,-11.7% (inactive)

row,Structure (SMILES),"activity change, negative = cytotoxicity"
1,O=C(Cn1ccc([N+](=O)[O-])n1)N1CCCCCC1,-2.07% (inactive)
2,COc1ccc(Cn2nnnc2C(CC(C)C)N2CCC(C(N)=O)CC2)cc1 (stereo not given),-8.56% (inactive)
3,CN(C)C(=O)CSc1nc2ccc(C(=O)c3ccccc3)cc2[nH]1,-13.4% (inactive)
4,CCc1cccc(OC2OC(CO)C(O)C(O)C2NC(C)=O)c1 (stereo not given),-12.1% (inactive)
5,Cc1ccc(-n2c(C)cc(/C=N/NC(=O)Cn3c4ccccc4c(=O)c4ccccc43)c2C)cc1,-6.83% (inactive)
6,CC1CCCCC1NC(=O)CN1C(=O)c2cccc(N)c2C1=O (stereo not given),-3.23% (inactive)
7,CSC1=NSC2=NC(=O)/C(=C/c3coc4ccc(O)cc4c3=O)C(=N)N12,-14.4% (inactive)
8,COc1ccc(C2C(C#N)=C(N)Oc3cc(O)ccc32)cc1Cl (stereo not given),-4.61% (inactive)
9,CCCCN1C=C(C(=O)OC)C(c2ccccc2Cl)C(C(=O)OC)=C1,11.9% (inactive)
10,Cc1c(Nc2c3ccccc3nc3ccccc23)c(=O)n(-c2ccccc2)n1C,-6.17% (inactive)
11,CCOC(=O)C1CCCN(CCCc2ccccc2)C1 (stereo not given),-13.1% (inactive)
12,Cc1nc2ccccc2c2oc(C(=O)NCCCN3CCC(C)CC3)cc12,-12.2% (inactive)
13,Cc1ccc(-n2nnnc2CNC(=O)C(=O)c2c[nH]c3ccccc23)cc1C,-9.06% (inactive)
14,Cc1c(C(=O)NCc2cccc([N+](=O)[O-])c2)sc(=O)n1Cc1cccc(F)c1,-4.27% (inactive)
15,O=C(O)c1cccc(NC(=O)c2cn(-c3ccccc3)nc2-c2cccc(Br)c2)c1,-7.45% (inactive)
16,O=C(O)c1ccc(-c2ccc(/C=C3\NC(=O)N(Cc4ccc(Cl)cc4)C3=O)o2)cc1,9.07% (inactive)
17,O=C(O)C1=CC[C@@H](c2ccc(Cl)cc2)N(S(=O)(=O)c2ccc(Cl)cc2)[C@H]1c1ccc(F)cc1,9.31% (inactive)
